Source: PubChem BioAssay (Tox21)
“And” between values parts separate entries of the source, which are not always exact repeats. Identical values can stand only once. Records with an inconclusive call do not appear. Where a structure was tested more than once in an assay, its records may differ in their call. The source made the active and inactive calls. Unless noted, calls come from the whole dose curve; as a rule, active = well fitted curve in the direction sought with a large enough effect in the repeat runs; inconclusive = weak or mixed curves; inactive = no such curve, though single readings can be large; an effect the other way counts as inactive or inconclusive.

Tests used:
[1] = molecular target: Retinoic acid receptor RXR-alpha (Homo sapiens) (UniProt P19793); test: qHTS assay to identify small molecule agonists of the RXR signaling pathway (AID 1159527; calls by dose curve; note: nearly all actives have a fitted effect of over 35% in size)
Retinoic acid receptor RXR-alpha (Homo sapiens), sequence (P19793 whole entry, looked up): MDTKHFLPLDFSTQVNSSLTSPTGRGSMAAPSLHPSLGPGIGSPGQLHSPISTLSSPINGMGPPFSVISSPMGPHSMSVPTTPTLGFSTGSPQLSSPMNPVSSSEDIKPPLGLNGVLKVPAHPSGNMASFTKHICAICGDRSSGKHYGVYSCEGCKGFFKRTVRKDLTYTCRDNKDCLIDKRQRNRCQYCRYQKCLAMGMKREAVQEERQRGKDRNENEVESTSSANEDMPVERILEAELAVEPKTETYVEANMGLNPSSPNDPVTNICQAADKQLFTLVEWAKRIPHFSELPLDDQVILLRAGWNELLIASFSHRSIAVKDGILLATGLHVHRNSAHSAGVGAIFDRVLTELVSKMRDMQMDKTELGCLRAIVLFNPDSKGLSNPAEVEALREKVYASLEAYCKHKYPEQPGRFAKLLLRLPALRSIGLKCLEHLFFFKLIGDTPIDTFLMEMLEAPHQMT
Method in brief: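 GeneBLAzer RXR-alpha-UAS-bla HEK 293T cells in medium with 2% charcoal-stripped FBS, pre-incubated 5 hr at 37 C, then exposed to compounds 16 hr. Beta-lactamase reporter read by FRET substrate, 2 hr room temperature, 460/530 nm emission.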

[2] = qHTS assay to identify small molecule agonists of the RXR signaling pathway - cell viability counter screen (AID 1159529); note: series mostly up to about 77 µM; nearly all actives have a fitted effect of over 50% in size
Method in brief: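 RXR-alpha-UAS-bla HEK 293T cells in medium with 2% charcoal-stripped FBS were preincubated 5 hr, then exposed to compounds for 16 hr at 37 C. Viability was read as CellTiter-Glo luminescence after 30 min at room temperature.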

[3] = qHTS assay to identify small molecule antagonists of the retinoid acid receptor (RAR) signaling pathway - cell viability counter screen (AID 1159551); note: nearly all actives have a fitted effect of over 35% in size
Method in brief: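 C3RL4 RARE-luciferase cells, 1,000/well, incubated overnight, then dosed with compound plus 1 uM retinol (final). After 6 hr at 37 C, viability read by CellTiter-Glo ATP luminescence following 30 min at room temperature.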

[4] = qHTS assay to identify small molecule antagonists of the retinoic acid receptor (RAR) signaling pathway (AID 1159552; note: nearly all actives have a fitted effect of over 50% in size; note: potency is the fitted concentration of half-maximal effect)
Method in brief: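 RARE-luc C3RL4 cells; cpds + 1 uM (final) retinol, 6 hr, 37 C/5% CO2; luciferase reagent, 30 min RT, luminescence readout. Inhibitors of retinol-driven signal scored.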

[5] = qHTS assay to identify small molecule agonists of the retinoic acid receptor (RAR) signaling pathway (AID 1159553); note: potency is the fitted concentration of half-maximal effect
Method in brief: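 C3RL4 RARE-luciferase cells were seeded at 1,000/well and grown overnight at 37 C, then exposed to compounds for 6 hr at 37 C, 5% CO2. Luciferase reagent was added and luminescence was read after 30 min at room temperature.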

[6] = qHTS assay to identify small molecule antagonists of the estrogen related receptor (ERR) signaling pathway - cell viability counter screen (AID 1224818); note: series mostly up to about 46 µM
Method in brief: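 ERR cells, 2,000 per well, compound added after 6 h and incubated 17.5 h at 37 C. Viability read by CellTiter-Fluor fluorescence after a further 30 min at 37 C.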

[7] = qHTS assay to identify small molecule antagonists of the estrogen related receptor signaling pathway with the pleiotropic PPARgamma coactivator (PGC) cell viability counter screen (AID 1224822; note: series mostly up to about 46 µM)
Method in brief: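 PGC/ERR cells rested 6 h, then compound-treated 17.5 h at 37 C. CellTiter-Fluor added for 30 min at 37 C, viability measured by fluorescence intensity.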

[8] = molecular target: Luciferin 4-monooxygenase (Photinus pyralis) (UniProt P08659); test: qHTS assay to identify small molecule inhibitors of firefly luciferase (AID 1224835); note: nearly all actives have a fitted effect of over 25% in size; note: potency is the fitted concentration of half-maximal effect
Luciferin 4-monooxygenase (Photinus pyralis), sequence (P08659 whole entry, looked up): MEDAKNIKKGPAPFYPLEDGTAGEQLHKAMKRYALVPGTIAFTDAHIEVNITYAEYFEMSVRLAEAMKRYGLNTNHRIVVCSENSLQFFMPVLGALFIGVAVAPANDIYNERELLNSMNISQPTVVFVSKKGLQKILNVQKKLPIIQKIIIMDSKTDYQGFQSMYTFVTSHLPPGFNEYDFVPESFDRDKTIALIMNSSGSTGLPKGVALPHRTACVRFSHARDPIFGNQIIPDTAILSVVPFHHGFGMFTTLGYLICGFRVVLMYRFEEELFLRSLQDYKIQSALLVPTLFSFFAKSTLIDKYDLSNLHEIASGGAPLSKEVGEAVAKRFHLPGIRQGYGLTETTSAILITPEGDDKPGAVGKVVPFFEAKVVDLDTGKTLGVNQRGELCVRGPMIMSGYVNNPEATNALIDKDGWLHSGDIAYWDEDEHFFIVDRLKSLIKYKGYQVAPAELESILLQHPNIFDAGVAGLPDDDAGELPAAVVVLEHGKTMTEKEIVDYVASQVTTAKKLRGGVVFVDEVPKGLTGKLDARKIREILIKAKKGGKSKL
Method in brief: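 Biochemical qHTS: compounds run as interplate titrations against purified firefly enzyme, with D-luciferin and ATP each at its KM concentration. Light output recorded by CCD imaging.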

[9] = qHTS assay to identify small molecule agonists of the constitutive androstane receptor (CAR) signaling pathway - cell viability counter screen (AID 1224836); note: series mostly up to about 92 µM; nearly all actives have a fitted effect of over 45% in size
Method in brief: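 HepG2 cells stably carrying hCAR and a CYP2B6-2.2kb reporter were plated 4 h, then given compounds at 15 concentrations plus PK11195 (final 0.75 uM). After 23 h at 37 C, viability was read by CellTiter-Fluor fluorescence.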

[10] = qHTS assay to identify small molecule antagonists of the constitutive androstane receptor (CAR) signaling pathway - cell viability counter screen (AID 1224837); note: series mostly up to about 92 µM; nearly all actives have a fitted effect of over 45% in size
Method in brief: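 HepG2 cells stably carrying hCAR and CYP2B6-2.2kb reporter, stimulated with 50 nM CITCO and compounds at 15 concentrations for 23 h at 37 C. Viability measured by CellTiter-Fluor fluorescence.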

[11] = qHTS assay to identify small molecule antagonists of the estrogen related receptor signaling pathway with the pleiotropic PPARgamma coactivator (PGC) from Tox21 10K library - cell viability counter screen (AID 1224840; active = well fitted cell-killing curve with a large enough effect in the repeat runs, not every such curve was filed as active; note: nearly all actives have a fitted effect of over 40% in size; note: potency is the fitted concentration of half-maximal effect)
Method in brief: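 PGC/ERR cells (2,000/well) plated 6 h, then compound-treated for 17.5 h at 37 C. Viability measured by CellTiter-Fluor fluorescence after 30 min at 37 C, multiplexed with the pathway assay.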

[12] = molecular target: Thyrotropin receptor (Homo sapiens) (UniProt P16473); test: qHTS assay to identify small molecule agonists of the thyroid stimulating hormone receptor (TSHR) signaling pathway (AID 1224843; calls by dose curve; note: nearly all actives have a fitted effect of over 45% in size)
Thyrotropin receptor (Homo sapiens), sequence (P16473 whole entry, looked up): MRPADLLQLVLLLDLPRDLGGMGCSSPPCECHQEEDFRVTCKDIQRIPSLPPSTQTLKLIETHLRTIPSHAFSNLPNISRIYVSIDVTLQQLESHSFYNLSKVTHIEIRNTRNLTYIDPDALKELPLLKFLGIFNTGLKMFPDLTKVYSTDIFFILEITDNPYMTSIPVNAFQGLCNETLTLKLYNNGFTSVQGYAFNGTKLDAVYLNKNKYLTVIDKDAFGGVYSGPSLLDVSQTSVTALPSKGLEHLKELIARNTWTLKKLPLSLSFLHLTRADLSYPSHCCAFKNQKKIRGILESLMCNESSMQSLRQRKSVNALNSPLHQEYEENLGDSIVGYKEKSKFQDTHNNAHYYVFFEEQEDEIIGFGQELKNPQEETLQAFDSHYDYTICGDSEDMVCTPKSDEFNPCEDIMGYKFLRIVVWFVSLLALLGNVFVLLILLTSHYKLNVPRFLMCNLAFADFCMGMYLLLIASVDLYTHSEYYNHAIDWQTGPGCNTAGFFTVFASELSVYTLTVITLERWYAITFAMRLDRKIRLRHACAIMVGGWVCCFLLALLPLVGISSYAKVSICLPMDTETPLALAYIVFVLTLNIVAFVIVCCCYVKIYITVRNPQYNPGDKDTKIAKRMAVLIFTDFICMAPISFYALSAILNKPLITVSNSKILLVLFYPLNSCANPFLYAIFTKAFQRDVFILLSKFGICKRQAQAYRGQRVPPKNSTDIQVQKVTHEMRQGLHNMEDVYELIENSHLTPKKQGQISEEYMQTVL
Method in brief: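 TSHR-HEK293 cells in agonist mode, 30 min room-temperature step, then cAMP measured by competitive HTRF (cAMP-d2 with anti-cAMP cryptate) after 1 h at room temperature. Tested at 15 concentrations in triplicate.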

[13] = molecular target: Nuclear receptor subfamily 1 group I member 3 (Homo sapiens) (UniProt Q14994); test: qHTS assay to identify small molecule antagonists of the constitutive androstane receptor (CAR) signaling pathway (AID 1224838); note: nearly all actives have a fitted effect of over 40% in size; note: potency is the fitted concentration of half-maximal effect
Nuclear receptor subfamily 1 group I member 3 (Homo sapiens), sequence (Q14994 whole entry, looked up): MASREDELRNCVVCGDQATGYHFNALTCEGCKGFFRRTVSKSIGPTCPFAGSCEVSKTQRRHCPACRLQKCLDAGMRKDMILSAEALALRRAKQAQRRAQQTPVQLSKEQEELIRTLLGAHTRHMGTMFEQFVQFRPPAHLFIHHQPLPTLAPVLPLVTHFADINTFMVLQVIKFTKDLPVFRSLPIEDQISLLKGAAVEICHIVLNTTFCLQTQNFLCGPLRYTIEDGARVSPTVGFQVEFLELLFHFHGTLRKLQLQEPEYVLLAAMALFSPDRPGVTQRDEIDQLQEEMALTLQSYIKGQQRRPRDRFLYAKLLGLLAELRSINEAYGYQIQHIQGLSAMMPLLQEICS
Method in brief: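 HepG2 cells stably carrying hCAR and a CYP2B6-2.2kb luciferase reporter, seeded 4 hrs before compound (15 concentrations). Stimulated with 50 nM CITCO for 24 hr at 37 C. ONE-Glo luminescence read after 30 min at room temperature.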

[14] = molecular target: Nuclear receptor subfamily 1 group I member 3 (Homo sapiens) (UniProt Q14994); test: qHTS assay to identify small molecule agonists of the constitutive androstane receptor (CAR) signaling pathway (AID 1224839); note: nearly all actives have a fitted effect of over 15% in size; note: potency is the fitted concentration of half-maximal effect
Method in brief: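 HepG2 cells stably expressing hCAR and a CYP2B6-2.2kb luciferase reporter were treated with compounds at 15 concentrations plus 0.75 uM PK11195 (final) for 24 h at 37 C; luminescence was read after ONE-Glo addition.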

[15] = qHTS assay to identify small molecule antagonists of the estrogen related receptor (ERR) signaling pathway from Tox21 library - cell viability counter screen (AID 1224834); note: nearly all actives have a fitted effect of over 30% in size
Method in brief: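 ERR reporter cells, 2,000 per well, rested 6 h, then exposed to compound in DMSO for 17.5 hours at 37 C. Viability read as fluorescence after 30 min with CellTiter-Fluor.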

[16] = qHTS assay to identify small molecule antagonists of the estrogen related receptor signaling pathway with the pleiotropic PPARgamma coactivator (PGC) from Tox21 10K library (AID 1224841; call rule not given here; note: series mostly up to about 92 µM; actives are mostly falling curves and most rising ones were filed inactive; nearly all actives have a fitted effect of over 50% in size)
Method in brief: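 PGC/ERR cell line, 2,000 cells/well, pre-incubated 6 hours at 37 C, then exposed to compounds for 18 hours at 37 C; luciferase read with One-Glo luminescence after 30 min at room temperature.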

Measured: Potency

CN1C(=O)CCS(=O)(=O)C1c1ccc(Cl)cc1 (stereo not drawn)
inactive: [1] | [2] | [3] | [4] | [5] | [6] | [7] | [8] | [9] | [10] | [11] | [12]

CCCCCCCCCCCCCCCCCC(=O)O
70.5 µM (active) and inactive: [8]
inactive: [1] | [2] | [3] | [4] | [5] | [9] | [10] | [11]

N#CN=C(N)N
inactive: [1] | [2] | [3] | [4] | [5] | [8] | [9] | [10] | [13] | [14] | [11] | [12]

CNC(=O)O/N=C/C(C)(C)S(C)(=O)=O
inactive: [1] | [2] | [3] | [4] | [5] | [8] | [9] | [10] | [13] | [14] | [11]

ClCCOCCCl
inactive: [1] | [2] | [3] | [4] | [5] | [15] | [8] | [9] | [10] | [11] | [12]

CC[N+](=O)[O-]
inactive: [1] | [2] | [3] | [4] | [5] | [8] | [9] | [10] | [13] | [14] | [11] | [12]

FC(F)(F)c1ccc(Cl)cc1
inactive: [1] | [2] | [3] | [4] | [5] | [8] | [9] | [10] | [13] | [14] | [11] | [12]

COc1cc(-c2ccc(N)c(OC)c2)ccc1N
inactive and 29.2 µM (active): [11]
inactive: [1] | [2] | [3] | [5] | [9] | [10] | [13] | [16]
inactive and 58.3 µM (active): [4]
31.8 µM (active) and inactive: [8]
active: [14] 54.7 µM and 58.3 µM

Cl/C=C/Cl
inactive: [1] | [2] | [3] | [4] | [5] | [15] | [8] | [9] | [10] | [11] | [12]

C/C=C/c1ccc2c(c1)OCO2
inactive: [1] | [2] | [3] | [4] | [5] | [8] | [9] | [10] | [13] | [14] | [11] | [12]

CCSC(=O)N1CCCCCC1
inactive: [1] | [2] | [3] | [4] | [5] | [8] | [9] | [10] | [14] | [11] | [16] | [12]
26.5 µM (active) and inactive: [13]

C[C@H]1C(=O)O[C@@H]2CCN3CC=C(COC(=O)[C@](C)(O)[C@]1(C)O)[C@H]23
inactive: [1] | [2] | [3] | [4] | [5] | [15] | [8] | [9] | [10] | [11] | [12]

Oc1c(Br)cc(Br)cc1Br
inactive: [1] | [2] | [3] | [4] | [5] | [8] | [9] | [10] | [13] | [14] | [11] | [12]

O=C/C=C/c1ccccc1
inactive and 34.4 µM (active): [5]
inactive and 44.8 µM (active): [8]
inactive: [1] | [2] | [3] | [4] | [9] | [10] | [13] | [14] | [11] | [12]

C=CCN=C=S
inactive: [1] | [2] | [3] | [4] | [5] | [8] | [9] | [10] | [13] | [14] | [11] | [16] | [12]

CN(C)NC(=O)CCC(=O)O
inactive: [1] | [2] | [3] | [4] | [5] | [8] | [9] | [10] | [13] | [14] | [11] | [16] | [12]
